FMDV antiviral: blocks foot and mouth disease virus | FMDV antiviral cell-based qHTS | Potency, µM (series often up to 57.9 µM), inactives show at the highest dose activity change, negative = inhibition, usual class: inhibitors | 410,000 compounds, 1.2% hits; calls by dose curve; tested in HEK293T cells; also: read-out not given here; potency is read from the fitted curve at half-maximal effect; % is scaled to controls: 0 for no effect and ±100 for the full control effect; nearly all actives have a fitted effect of over 45% in size
Lassa entry inh: Lassa virus entry inhibition | AID 540256 | 300,000 compounds, 1.2% hits | Potency, µM (titrated, usually from 37.9 µM), for the others: at the top dose activity change, negative = inhibition, most hits filed as inhibitors | Lassa virus pseudotype entry inhibition, cell reporter; calls by dose curve; tested in HEK293 cells; also: potency is read from the fitted curve at half-maximal effect; % is scaled to controls: 0 for no effect and ±100 for the full control effect; nearly all actives have a fitted effect of over 50% in size
MARV entry inh: inhibitors of Marburg virus binding or cell entry. Potency, µM (doses to about 37.8 µM), for inactives: top-dose activity change, negative = inhibition, usual class: inhibitors. AID 540276. 300,000 compounds, 1.8% hits. Marburg virus pseudotyped entry inhibition, cell reporter; calls by dose curve; tested in HEK293 cells; also: potency is read from the fitted curve at half-maximal effect; % is scaled to controls: 0 for no effect and ±100 for the full control effect
CHX counter: affects cycloheximide protein synthesis inhibition readout, counter-screen | 300,000 compounds, 12% hits | max response, % | cell reporter, cycloheximide protein synthesis inhibition counterscreen; in the data active = max response mostly above about 13%, no sharp cut-off; inactive = mostly below about 14%; also: read at 38.3 µM for the half of the compounds with a filed dose; 0% is about no effect
Shiga toxin inh: Shiga toxin inhibition; inhibition, % at 38.7 µM; Vero cells, Shiga toxin protein synthesis inhibition reporter; 290,000 compounds, 9.2% hits; in the data active = inhibition mostly above about 28%, no sharp cut-off; inactive = mostly below about 43%; also: 0% is about no effect
HCV inhibitor: blocks hepatitis C virus. Potency, µM (top dose mostly 41.8 µM), for the others: at the top dose activity change, negative = inhibition, usual class: inhibitors. 340,000 compounds, 3.4% hits. Huh7.5.1 HCVcc-Cre infection, luciferase reporter, 44 h; active = well fitted inhibition curve with a large enough effect; inconclusive = small, poorly fitted or top-dose-only effect, or another doubt; inactive = no such curve, though single readings can be large or run the other way; also: potency is read from the fitted curve at half-maximal effect; % is scaled to controls: 0 for no effect and ±100 for the full control effect
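Infectious HCVcc-Cre (~0.5 moi) was added to cells just after compound, with cells seeded 4 h earlier at 1,000 per well. Luciferase activity after 44 h culture reported infection; substrate was incubated 15 min at room temperature before reading.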
* hit, by the source's call; ? = inconclusive; · = no result shown; [ ] = dose if it differs, or a comment. Only some compounds are listed: those with a hit (about 13% of all), similar ones and a draw of the others.

SMILES	FMDV antiviral	Lassa entry inh	MARV entry inh	CHX counter	Shiga toxin inh	HCV inhibitor
Cc1cccc(Nc2n[nH]c(C)c2[N+](=O)[O-])c1	22.5%	?	12.6µM*	63.1*	107.0*	-21.5%
COc1cc(C=O)ccc1OCCOCCOc1ccccc1Cl	-20.6%	11.7%	27.1%	7.4	14.9	11.2%
CCOc1ccc(/C=C/C(=O)N(CC)CC(=O)Nc2c(F)cccc2F)cc1OC	7.5%	·	·	·	·	·
CCC1(c2ccc(Cl)cc2)NC(=S)N(c2ccc(C)cc2)N1 (centres undefined)	37.9%	5.3%	?	68.0*	90.5*	14.3%
Cn1ccnc1SCC(=O)Nc1ccc2c(c1)COC2=O	28.6%	7.4%	23.6%	14.5	52.0*	-5.4%
CNC(=O)c1cc(Nc2nnc(-c3ccc(O)cc3)c3ccccc23)ccc1OC	-5.4%	?	?	-3.5	-11.8	?
O=C(c1ccccc1)c1c(O)nc(-c2ccccc2)n(-c2ccccc2)c1=O	0.4%	-12.6%	22.9%	54.0*	77.9*	7.8%
COc1ccc(S(=O)(=O)Nc2cc(-c3cn4ccccc4n3)ccc2C)cc1	11.5%	17.0%[46.1 µM]	15.3%[46.1 µM]	·	·	·
CN1CCN(c2nc(-c3ccccn3)nc3ccccc23)CC1	-11.4%	-15.5%	?	4.7	18.2	-12.8%
O=C(NCCOc1ccccc1)[C@@H]1CCCN1C(=O)c1cccs1	3.9%	-3.2%[46.1 µM]	-21.9%[46.1 µM]	·	·	-0.5%
Cc1cc(NC(=O)Cn2nnc3sc4c(c3c2=O)CCCC4)no1	-7.4%	-41.9%[14.3 µM]	-6.5%	-1.8	12.1	·
C[C@]12c3[nH]c4cc(-c5ccco5)ccc4c3CCN1C(=O)[C@@H](CC(=O)NCC13CC4CC(CC(C4)C1)C3)C[C@@H]2C(=O)N1CCOCC1	?	·	·	·	·	25.1µM*
Cc1ccc(-c2nc3ccccc3c(=O)n2-c2cc(C)ccn2)cc1	23.8%	-44.5%[14.3 µM]	21.0%	30.1*	47.7	·
O=C(Cc1ccc([N+](=O)[O-])cc1)OCc1ccc([N+](=O)[O-])cc1	-6.3%	8.7%	0.9%[46.1 µM]	-2.5	-3.4	16.3%
O=C(/C=C/c1ccc(-c2ccccc2[N+](=O)[O-])o1)c1ccco1	-18.9%	-4.2%	-16.5%[46.1 µM]	37.2*	113.0*	-20.2%
Cc1cn2c(=O)cc(COc3cccc(NC(=O)c4cccc(F)c4)c3)nc2s1	-7.9%	-3.3%[46.1 µM]	3.8%[46.1 µM]	·	·	·
Cc1nc(N)sc1-c1csc(Nc2ccc(Cl)cn2)n1	15.2%	-8.9%	?	23.9*	47.6*	8.91µM*
CCNC(=O)Nc1cc(S(=O)(=O)N2CCOCC2)ccc1N1CCCCC1	-19.6%	·	·	·	·	·
CN1CC=C(c2c[nH]c3ccccc23)CC1	1.6%	·	·	-1.1	-6.0	6.31µM*
Cc1nn(CC(=O)O)c(C)c1NC(=O)c1cccs1	-2.0%	·	·	-12.3	-4.8	10.7%
Cc1ccc(S(=O)(=O)Nc2cccc(-c3cn4cccc(C)c4n3)c2)cc1	75.2%	-5.9%[46.1 µM]	·	·	·	·
CCc1ccc2c(c1)C(=O)C(=O)N2CC(=O)Nc1ccc(NC(=O)c2ccccn2)cc1	20.9%	-28.7%	-24.0%[46.1 µM]	11.5	22.3	5.9%
Cc1ccccc1C(=O)N1CCN(c2ccc(NC(=O)c3ccc4c(c3)OCO4)cc2)CC1	12.6µM*	?	?	1.4	-8.6	?
O=C1Cc2ccccc2Sc2cc(OCCCN3CCCCC3)ccc21	-17.0%	?	?	-1.0	-4.4	?
COc1ccc(-c2cc(C(=O)O)c3sc(N4CCCCC4)nc3n2)cc1OC	11.9%	5.4%	-26.6%	-4.1	-10.1	-1.1%
SMILES	FMDV antiviral	Lassa entry inh	MARV entry inh	CHX counter	Shiga toxin inh	HCV inhibitor
CCc1ccc(-n2c(N3CCN(c4ccc(F)cc4)CC3)nc3ccccc3c2=O)cc1	?	-28.5%[46.1 µM]	?	·	·	·
Cc1[nH]nc(Sc2ccccn2)c1[N+](=O)[O-]	44.2%	?	3.4%	14.7	43.7*	21.1%
Cc1ccc2c(c1)COc1c3ccc(C(=O)NC(C)C)cc3nn1-2	-16.1%	·	·	35.3*	76.2*	?
CCn1ccnc1CN(C)Cc1cn(-c2ccc(C)cc2)nc1-c1cccc(C)c1	?	?	?	-1.6	11.8	-15.7%
O=C(NNC(=O)c1cc(Br)c(Br)s1)c1csc(N2CCOCC2)n1	2.6%	5.0%	2.3%	·	·	-4.8%
COC(=O)c1c(-c2ccc(F)cc2)csc1NC(=O)c1ccco1	41.5%	?	17.3%	60.7*	93.6*	-9.5%
C=CCc1cccc(/C=N/NC(=O)c2ccccc2OC)c1O	44.2%	-7.9%	?	30.0*	135.1*	?
COc1ccccc1C(=O)N1CCN(c2nc3cc(C)c(C)cc3cc2C#N)CC1	?	10µM*	8.91µM*	-2.7	1.0	?
CNCCc1cnc[nH]1	6.5%	·	·	6.4	21.5	·
CC(C)N(C(=O)[C@H]1C[C@H](CC(=O)NCCCN(C)C)C(=O)N2CCc3c([nH]c4cc(CCC(=O)N(C)C)ccc34)[C@]12C)C(C)C	-5.4%	·	·	·	·	0.316µM*
C=CCn1cc(/C=C/c2cc[n+](C)cc2)c2ccccc21	?	·	·	-4.0	-7.4	?
CCCCNC(=O)c1nn2cc(Br)cnc2c1Br	24.8%	-1.2%	11.8%[46.1 µM]	23.1*	22.2	-7.0%
COc1ccc(C2SCC(=O)N2c2nc3ccccc3s2)cc1 (centres undefined)	-21.2%	·	·	42.4*	111.3*	-17.6%
CN(C(=O)c1ccc(COc2ccccc2Br)o1)c1ccccc1	-5.6%	-17.1%	-15.9%	15.3*	27.0*	13.7%
O=C(Nc1ccc(Nc2ccccc2)cc1)C1CC1	38.1%	?	0.8%[46.1 µM]	21.2*	49.7	-28.9%
Cc1ccc(C(=O)Nc2ccc(N3CCN(C)CC3)cc2)cc1C	9.9%	·	·	32.0*	79.9*	9.9%
O=C(OCC(F)(F)F)c1cccc(COc2ccc3ccccc3c2)c1	?	?	1.26µM*	82.3*	139.9*	-0.2%
N/C(=N\OC(=O)CC1CCCCC1)c1ccncc1	33.3%	7.2%	18.5%	16.6*	58.3*	7.8%
O=C(NC1CCCCC1)c1ccc(COc2ccccc2)o1	-16.9%	?	11.8%[46.1 µM]	·	·	?
CN(C)c1nc2n(c(=O)n1)C(C#N)CS2 (centres undefined)	22.2%	0.1%	1.8%	0.0	-8.5	21.1%
O=C(NC1CC1)C1CCN(Cc2cnn(-c3ccccc3)c2-n2cccc2)CC1	18.9%	?	15.5%	-6.2	5.5	19.0%
Cc1ccc2c(c1)COc1c3ccc(C(=O)N[C@@H](C)CO)cc3nn1-2	28.4%	·	·	42.1*	52.9*	?
Cc1nc(SCC(=O)N2CCOCC2)c2c(C)c(C)sc2n1	-5.3%	?	-2.8%[46.1 µM]	-0.5	5.6	-26.2%
COC(=O)[C@]1(C)CC[C@@]2(C)CC[C@@]3(C)C4=CCc5c(cc(O)c(O)c5C)[C@]4(C)CC[C@@]3(C)C2C1 (some centres undefined)	20µM*	·	·	·	·	·
O=c1c2ccccc2nc(-c2ccc(-c3ccccc3)cc2)n1-c1ccncc1	·	2.4%	?	25.8*	21.4	5.1%
O=C(/C=C/c1cccc([N+](=O)[O-])c1)N1CCOCC1	10.5%	-2.2%	?	-1.3	3.5	16.7%
O=C(O)COc1ccc(C(=O)Cc2ccc3c(c2)OCCCO3)c(O)c1	·	?	-0.9%	-1.4	10.6	2.8%
CCn1c(C)nc2cc(C(=O)N/N=C/c3ccc(N4CCOCC4)cc3)ccc21	-11.9%	12.5%	3.4%[46.1 µM]	1.6	46.2	-25.4%
CCCn1c(-c2cccs2)nc2c1c(=O)[nH]c(=O)n2Cc1ccccc1	-19.0%	-14.9%[46.1 µM]	-20.1%[46.1 µM]	0.7	2.7	?

Screening data (PubChem BioAssay)
